# CHX counter: affects cycloheximide protein synthesis inhibition readout, counter-screen; max response, %; cell reporter, cycloheximide protein synthesis inhibition counterscreen; 12% of 300,000 active; AID 2314; in the data active means max response mostly above about 13%, no sharp cut-off; inactive means mostly below about 14%; further: read at 38.3 µM for the half of the compounds with a filed dose
# LmPK inh: LmPK (Leishmania mexicana) enzyme inhibition. 0.37% of 290,000 active. Potency, µM (titrated, usually from 57.5 µM), hits mostly inhibitors. Q27686. purified LmPK, Kinase-Glo ATP luminescence, 1 h. AID 1721
# Target sequence (Q27686 whole entry, looked up): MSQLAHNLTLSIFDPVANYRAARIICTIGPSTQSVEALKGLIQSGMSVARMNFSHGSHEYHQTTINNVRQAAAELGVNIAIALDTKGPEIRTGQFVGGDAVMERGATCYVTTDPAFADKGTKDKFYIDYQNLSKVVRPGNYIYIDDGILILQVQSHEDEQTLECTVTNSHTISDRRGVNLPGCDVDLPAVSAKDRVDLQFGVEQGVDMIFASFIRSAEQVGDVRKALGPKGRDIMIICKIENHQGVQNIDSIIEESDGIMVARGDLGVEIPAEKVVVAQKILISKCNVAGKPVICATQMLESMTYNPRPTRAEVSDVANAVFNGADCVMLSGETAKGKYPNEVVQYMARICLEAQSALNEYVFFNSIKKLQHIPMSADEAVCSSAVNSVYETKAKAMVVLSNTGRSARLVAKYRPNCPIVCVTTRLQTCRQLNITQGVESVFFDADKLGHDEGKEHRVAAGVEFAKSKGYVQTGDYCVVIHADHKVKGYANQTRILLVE
#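 0.1 nM LmPK, 0.5 mM PEP, 0.1 mM ADP; 50 mM imidazole pH 7.2, 7 mM MgCl2, 50 mM KCl; 1 h RT. Kinase-Glo luminescence readout, normalized to no-enzyme (full inhibition) and uninhibited wells.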
# TbPYK inhibitor: blocks Trypanosoma brucei pyruvate kinase | Q57TT1 | TbPYK enzyme, Kinase-Glo Plus ATP luminescence, 45 min | Potency, µM (titrated, usually from 76.8 µM), most hits filed as inhibitors | 0.12% of 410,000 active | AID 624173; further: nearly all actives have a fitted effect of over 50% in size
#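 Assay buffer: 50 mM TEA pH 7.2, 100 mM KCl, 10 mM MgCl2, 0.05% BSA, 0.01% Tween-20. Pyruvate kinase from T. brucei plus substrate met compound, then ADP (130 uM final). Luminescence was read post 45 min RT.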
# Giardia FBPA inh: Giardia lamblia aldolase inhibition; AID 2451; purified Giardia FBPA; 0.71% of 290,000 active; Potency, µM (highest dose often 59.6 µM), usual class: inhibitors; A8B2U2; further: nearly all actives have a fitted effect of over 55% in size
#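 Giardia FBPA (40 nM reagent) was preincubated 10 min at RT with compound (up to 57.5 uM final), then substrate plus GAPDH/TPI/NAD/arsenate coupling system with diaphorase/resazurin was added; resorufin fluorescence (525/598 nm) was read after 20 min.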
# Shiga toxin inh: inhibitors of Shiga toxin in Vero cells. Vero cells, Shiga toxin protein synthesis inhibition reporter. inhibition, % at 38.7 µM. 9.2% of 290,000 active. AID 2315; in the data active means inhibition mostly above about 28%, no sharp cut-off; inactive means mostly below about 43%
# Sm TGR block: S. mansoni TGR enzyme inhibition; Q962Y6; 3% of 360,000 active; Potency, µM (doses to about 114 µM), usual class: inhibitors; purified TGR, DTNB reduction, TNB absorbance 405 nm; further: nearly all actives have a fitted effect of over 60% in size
#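 TGR 20 nM + NADPH 100 uM (dispensed conc.), cpd preinc 15 min RT; start with NADPH (500 uM addition) then DTNB (15 mM addition). Kinetic TNB absorbance, 405 nm filter. Four-parameter Hill fit across titration.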
# A number is an active result; i = inactive; ? = inconclusive; nt = no result shown; + = active, no number; [ ] = another dose, or the depositor's remark. The entries come from a sample that favours hits as a whole. Unless noted, the call rests on the fitted dose curve; in most records, active means well fitted curve in the direction sought with a large enough effect; inconclusive means small, poorly fitted or top-dose-only effect, or another doubt; inactive means no such curve, though single readings can be large; an effect the other way counts as inactive or inconclusive.
SMILES,CHX counter,LmPK inh,TbPYK inhibitor,Giardia FBPA inh,Shiga toxin inh,Sm TGR block
CCCN(CCC)C(=O)C(CCC(=O)OCCCN1CCN(CCOC(=O)Cc2c(C)n(C(=O)c3ccc(Cl)cc3)c3ccc(OC)cc23)CC1)NC(=O)c1ccccc1 (stereo not drawn),nt,nt,i,nt,nt,nt
COCC1CCN(C(=O)c2oc3c(F)cccc3c2C)C1 (stereo not drawn),23,i,i,i,33,i
CCC(C)C(NC(=O)c1ccccc1NC(=O)c1ccc(OC)cc1)C(=O)NCc1ccco1 (stereo not drawn),i,i,i,i,i,i
Oc1ccc(Br)cc1-c1cc(-c2ccccc2Cl)[nH]n1,19,i,i,i,42,i
CC(=O)Nc1ccccc1/C=C/c1ccc2c(C)cc(C)c(O)c2n1,i,i,i,i,i,i
Cn1ccnc1SCC(=O)Nc1cccc(O)c1,20.8,i,i,i,i,i
Cc1nnc(SCC(=O)Nc2sc3c(c2C(N)=O)CCC(C)C3)[nH]c1=O (stereo not drawn),nt,nt,i,nt,nt,i
O=S(=O)(O)c1ccc(N=Nc2ccccc2)cc1,i,i,i,?,i,i
Nc1ccc(N2CCCCC2)c2nonc12,i,i,?,2µM,i,?
Cc1cc(/C=C2\SC(=S)N(Cc3ccco3)C2=O)c(C)n1-c1ccccc1,73,i,i,i,80,i
CCSc1nnc(NC(=O)Cc2ccc(OC)cc2)s1,i,i,i,i,i,i
COc1cc(OC)c(NC(=O)C(NS(=O)(=O)c2cccc3nsnc23)c2ccccc2)cc1Cl (stereo not drawn),nt,nt,i,nt,nt,i
N#CCCN(CC#Cc1ccccc1)OCc1ccccc1,nt,nt,nt,i[12.9 µM],nt,nt
O=C(COC(=O)C1CCC(=O)N1)Nc1ccccc1OC(F)F (stereo not drawn),nt,nt,i,nt,nt,nt
O=C(c1cnc(N2CCCCC2)c2ccccc12)N1CCN(c2ccc(Cl)cc2)CC1,nt,nt,i,nt,nt,i
CS(=O)(=O)N1CCC2(CCCN(c3ccncc3)C2)CC1,nt,nt,i,i,nt,nt
Cc1nc(N)sc1-c1csc(Nc2ncccn2)n1,44,i,i,i,42,i
COCCCN=C1NN=C(c2cc(C)n(Cc3ccccc3Cl)c2C)CS1,21.6,i,?,i,45.3,i
CCn1c(=O)cc(SCC(=O)NCCc2cc(OC)ccc2OC)c2ccccc21,nt,nt,i,nt,nt,i
COC(=O)c1ccc(COC(=O)CNS(=O)(=O)c2ccc(C)cc2)cc1,33,i,i,i,81,i
COc1ccc(C(=O)NC(=S)NCc2ccco2)cc1,22,i,i,i,44,7.1µM
O=[N+]([O-])c1ccccc1S(=O)(=O)N1CCN(Cc2cc3c(cc2O)OCO3)CC1,i,i,i,i,i,0.562µM
S=c1[nH]nc(-c2ccco2)n1/N=C/c1ccc(Cl)cc1,i,i,4µM,i,i,i
Cc1cccc(-c2ccc(C=Nc3c(C)n(C)n(-c4ccccc4)c3=O)o2)c1,28,i,i,i,i,?
CN(c1nc2ccccc2nc1Cl)S(=O)(=O)c1ccccc1,27,i,i,i,45,i
SMILES,CHX counter,LmPK inh,TbPYK inhibitor,Giardia FBPA inh,Shiga toxin inh,Sm TGR block
COC(=O)c1cc(=O)n(-c2ccccc2)c(=Nc2ccccc2)s1,i,i,i,i,i,39.8µM
Clc1ccc2[nH]c3c(c2c1)CCc1cn[nH]c1-3,29,i,i,i,70,i
CC(C)c1onc(-c2c(Cl)cccc2Cl)c1COc1ccc(/C=C/c2cccc(C(=O)O)c2)c(Cl)c1,36,nt,i,i,60,nt
CC1=C([N+](=O)[O-])C(c2ccccc2)NC(=O)N1 (stereo not drawn),i,i,i,i,nt,i
Cc1ccc(NC(=O)C2(C)CCN2C2Cc3ccccc3C2)cc1 (stereo not drawn),nt,nt,i,nt,nt,nt
CCOC(=O)c1nn(-c2ccc(C)cc2)cc1O,55,i,i,i,76,i
CCCSc1nc(N)nc(-c2cccs2)c1C#N,35,i,i,i,84,i
O=C(Nn1cnc2ccccc2c1=O)c1ccccc1F,11.2,i,i,i,i,i
O=C(Nc1ccc(F)cc1F)c1ccc2nc(N3CCOCC3)sc2c1,17.6,i,i,i,49.1,i
C=CCN=c1scc(-c2ccccc2)n1/N=C/c1ccccn1,20,i,i,i,+,i
CCOc1ccc(CCN2C(=S)N([C@@H](CC(C)C)CN3CCCC3CN3C(=S)NC[C@@H]3CC(C)C)C[C@@H]2Cc2ccccc2)cc1 (stereo partly drawn),nt,nt,i,nt,nt,nt
CC(=O)O[C@@H](C[C@@H](C)C1=C2C[C@H](O)C3[C@@]4(C)CCC(=O)C(C)(C)C4CC[C@]3(C)[C@@]2(C)CC1)[C@H]1OC1(C)C (stereo partly drawn),nt,nt,i,nt,nt,nt
CCCN1CCN(CCCNC(=O)c2ccc(CS(=O)c3ccc(OC)cc3)o2)CC1 (stereo not drawn),i,i,i,nt,i,i
CCC1CCCCN1C(=O)c1ccccc1OC1CCN(S(C)(=O)=O)CC1 (stereo not drawn),i,i,i,i,i,i
Cc1ccc(-c2cc(C(=O)Nc3cnn(C(C)C)c3)no2)cc1,22.5,i,i,i,i,i
O=C(Cc1ccc(S(=O)(=O)N2CCOCC2)s1)Nc1cc(Cl)ccc1Cl,nt,nt,i,nt,nt,i
COCCCNC(=O)CS(=O)Cc1nc(-c2ccccc2C)oc1C (stereo not drawn),i,i,i,i,i,40µM
Cc1ccc(NC(=O)c2cccs2)cc1,53,?,i,i,i,i
O=C(CN1CCSc2ccccc21)NCCCc1ccccc1,37,i,i,i,86,i
O=C(NCc1ccco1)c1ccc2c(c1)N(Cc1cccc(Cl)c1)C(=O)c1ccccc1S2=O (stereo not drawn),nt,nt,i,nt,nt,i
O=C(/C=C/c1ccccc1)CCN1CCCCC1,nt,nt,i,nt,nt,nt
O=C1OC2C(O)C(O)OC2C1O (stereo not drawn),nt,nt,i,nt,nt,nt
O=C1CCN(C(=O)CCCn2c(=O)oc3ccccc32)CC1,i,i,i,i,i,i
Cc1ccc(NC(=O)c2ccccc2Cl)cc1-n1cnnn1,i,i,i,i,i,i
CCCCc1ccc(NC(=O)OC)cc1,i,i,i,i,45.7,i
SMILES,CHX counter,LmPK inh,TbPYK inhibitor,Giardia FBPA inh,Shiga toxin inh,Sm TGR block
N#C/C(=C\c1ccccc1O)C(=O)Nc1cccnc1,46.0,?,i,i,57.2,i
COc1ccc(C=C2SC(=S)NC2=O)cc1,nt,nt,i,nt,nt,nt
CN(N=Cc1ccc([N+](=O)[O-])cc1)c1ccccn1,nt,nt,i,nt,nt,nt
O=C1C=C(O)c2cccc3cccc1c23,i,i,i,i,nt,i
COc1ccc(CNC(=O)C2CC(c3cccc([N+](=O)[O-])c3)=NO2)cc1 (stereo not drawn),35.8,i,i,i,38.0,i
Cc1ccccc1NC(=O)Cc1nc(COC(=O)c2ncc(Cl)c(Cl)c2Cl)cs1,nt,nt,i,nt,nt,nt
Cc1c(C(=O)N2CCCC2)oc2ccc(Br)cc12,34.8,i,i,nt,42.2,i
COc1ccccc1/C=C/C(=O)NC(=S)Nc1ccccn1,45,i,i,i,105,i

# Screening data deposited in PubChem BioAssay by National Center for Advancing Translational Sciences (NCATS).
